Results filed as inconclusive are left out. Unmarked numbers belong to inactive results. Active and inactive are the calls of the source. The call rests on the fitted dose curve.
What follows are molecules tested against Acetylcholinesterase (Homo sapiens) (UniProt P22303) (assay: Acetylcholinesterase (AChE) small molecule antagonists: fluorescence cell-based qHTS assay (AID 1347398; further: nearly all actives have a fitted effect of over 50% in size)). Conditions: SH-SY5Y cells; Potency: AChE activity; series mostly up to 115 µM; activity change, negative = inhibition: at the top concentration.
Sequence of Acetylcholinesterase (Homo sapiens) (P22303 whole entry, looked up): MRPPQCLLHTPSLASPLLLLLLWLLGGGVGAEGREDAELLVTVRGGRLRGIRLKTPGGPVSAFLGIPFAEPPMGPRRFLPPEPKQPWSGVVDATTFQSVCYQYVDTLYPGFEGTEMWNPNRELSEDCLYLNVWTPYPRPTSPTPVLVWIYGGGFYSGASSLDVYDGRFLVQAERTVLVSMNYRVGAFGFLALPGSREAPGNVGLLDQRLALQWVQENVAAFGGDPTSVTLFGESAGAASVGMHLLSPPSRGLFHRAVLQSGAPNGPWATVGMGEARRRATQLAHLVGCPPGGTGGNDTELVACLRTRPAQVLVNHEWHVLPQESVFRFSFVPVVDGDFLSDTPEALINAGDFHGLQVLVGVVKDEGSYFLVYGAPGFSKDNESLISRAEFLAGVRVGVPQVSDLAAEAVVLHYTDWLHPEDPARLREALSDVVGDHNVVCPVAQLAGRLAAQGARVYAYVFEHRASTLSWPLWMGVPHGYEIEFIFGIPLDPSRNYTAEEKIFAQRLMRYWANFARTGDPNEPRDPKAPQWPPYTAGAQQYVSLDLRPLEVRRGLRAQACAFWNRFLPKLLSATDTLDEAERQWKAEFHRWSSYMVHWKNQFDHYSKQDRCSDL
Excerpt: National Center for Advancing Translational Sciences [NCATS]
Division of Preclinical Innovation [DPI]
U.S. Environmental Protection Agency [EPA]
National Institutes of Environmental Health Sciences [NIEHS]
National Toxicology Program [NTP]
U.S. Food and Drug Administration [FDA]
Acetylcholinesterase (AChE) is the primary cholinesterase in the body that hydrolyzes a key neurotransmitter, acetylcholine. Inhibition of AChE activity can lead to neurotoxicity. Known inhibitors of AChE include organophosphorous pesticides (OP), chemical warfare agents, drugs, and various phytochemicals.
A homogenous cell-based assay using Amplitetrade mark Fluorimetric Acetylcholinesterase Assay Kit *Green Fluorescence* (AAT Bioquest, Sunnyvale, CA) was used to evaluate the chemicals in the Tox21 10K library that inhibit AChE activity. The assay uses Thiolite Green to quantify the thiocholine produced from the hydrolysis of acetylthiocholine by AChE from the SH-SY5Y cells. AChE can hydrolyze acetylthiocholine to create thiocholine. Thiolite Green is fluorescent when reacting with thiocholine. It has spectral properties similar to those of fluorescein. The fluorescence intensity of Thiolite Green is used to measure AChE activity. Its signal can be easily read by a fluorescence microplate reader at Ex/Em = 490/520 nm.
Tox21 Assay Protocol Summary:
For cell-based AChE assay, 2,000 SH-SY5Y cells in 4 uL/well were dispensed into black, clear-bottom 1536-well plates using a Multidrop Combi (Thermo Scientific) dispenser. The assay plates were incubated overnight at 37 C to allow cells to attach to the wells, followed by the transfer of 23 nL compound or DMSO (vehicle control) by a Pintool station (Wako Automation, CA). The plates were incubated for 30 min at 37 C and 5% CO2, followed by the addition of 4 uL of detection cocktail solution (ThioliteGreen, acetylthiocholine) into each well using Flying Reagent Dispenser (Beckman Coulter, CA) and then following 40 min incubation at room temperature. Fluorescent intensity (Ex/Em = 490/520 nm) was measured using an Envision plate reader (PerkinElmer, MA).
On the % scale 0 is the no-effect control and ±100 the full control effect; potency means the concentration at half of the fitted maximal effect.

For `CCOP(=S)(OCC)Oc1ncn(-c2ccccc2)n1`, the Potency was 35.6 µM (active).

In order of rising “activity change, negative = inhibition” value:
1. C#CCN1C(=O)COc2cc(F)c(N3C(=O)C4=C(CCCC4)C3=O)cc21  -18.7%
2. O=[N+]([O-])c1cccc2cccnc12  -15.5%
3. CC1(C)CON(Cc2ccccc2Cl)C1=O  -10.1%
4. CCCSP(=S)(OCC)Oc1ccc(Cl)cc1Cl (stereo not given)  -10.1%
5. COC(=O)c1ccccc1S(=O)(=O)NC(=O)N(C)c1nc(C)nc(OC)n1  -9.73%
6. CCCCCCI  -7.05%
7. O=C(Nc1ccccc1)N(Cc1ccc(Cl)cc1)C1CCCC1  -7%
8. CCCCN(CCCCO)N=O  -5.66%
9. CCSC(=O)N(CC)C1CCCCC1  -0.367%
10. CCC(Cl)[N+](=O)[O-] (stereo not given)  -0.238%
11. CNNC  0.0622%
12. O=C(CCN1CC1)OCC(CO)(COC(=O)CCN1CC1)COC(=O)CCN1CC1  0.24%
13. CCCSC(=O)N(CCC)CCC  0.247%
14. N#CCCC#N  0.416%
15. CNC(=O)Oc1ccccc1C1OCCO1  0.617%
16. CC(N)=S  0.649%
17. [Cl][Sn]([Cl])([Cl])[Cl]  0.714%
18. CC(C)CC#N  0.721%
19. OC(Cn1cncn1)(c1ccc(F)cc1)c1ccccc1F (stereo not given)  1.25%
20. [O]=[Cd]  2.38%
21. Nc1ccccc1Cl  2.48%
22. N#Cc1ccncc1  2.62%
23. CCCCOC(=O)c1ccccc1N  3.52%
24. COC(C)(C)C  3.61%
25. [As]#[In]  4.25%
26. OCCBr  4.55%
27. N#CC(Cl)(Cl)Cl  4.58%
28. C[N+](C)=CCl  5.28%
29. ClC(Cl)Br  7.08%

In order of rising “activity change, negative = inhibition” value:
1. CCC(=O)C(CCN(C)C)(c1ccccc1)c1ccccc1  -23.1% [at 53.7 µM]
2. CC1COC2(c3ccccc3Cl)c3cc(Cl)ccc3NC(=O)CN12 (stereo not given)  -15.5% [at 53.7 µM]
3. CCOC(=O)C1(c2ccccc2)CCN(CCc2ccc(N)cc2)CC1  -6.77% [at 53.7 µM]
4. c1cc2c(c(N3CCNCC3)c1)OCCO2  -6.33% [at 53.7 µM]
5. O=C1OC(CCN2CCCCC2)OC1(c1ccccc1)c1ccccc1 (stereo not given)  -4.52% [at 53.7 µM]
6. CC(C(=O)c1ccccc1)N(C)C (stereo not given)  -2.22% [at 53.7 µM]
7. CCS(=O)(=O)C(C)(C)S(=O)(=O)CC  1.11% [at 53.7 µM]
8. CN(C)CCc1ccc(O)cc1  10.7% [at 53.7 µM]
9. Clc1cccc(N2CCNCC2)c1  43.1% [at 53.7 µM]

`O=C1c2ccccc2C(=O)c2ccccc21` showed an activity change, negative = inhibition of 3.86% [at 23.8 µM].
